# According to the supplement of paper PMC6555819:
# Tests used:
# Experiment in all cases: PBM binding z-score (relative to random genomic background probes); higher = stronger binding; sequences stand for … in GC…GCGATTGACAGCGTAGAATGAAGG
# [1] = system: FXR:RXRa (NR concentration 270 nM, RXRa partner concentration 90 nM)
# Summary of the method: (§1)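 Random background probes are the reference for binding z-scores. These scores derive from regression-normalized fluorescence on custom Agilent 4×180K protein-binding microarrays incubated 1 h with ligand-free nuclear receptor dimers. Binding was detected with antibodies against each partner (one per run).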
# [2] = system: LXRa:RXRa (NR concentration 270 nM, RXRa partner concentration 90 nM)
# Summary of the method: as §1
# [3] = system: LXRa homodimer (NR concentration 270 nM)
# Summary of the method: as §1
# [4] = system: LXRb:RXRa (NR concentration 270 nM, RXRa partner concentration 90 nM)
# Summary of the method: as §1
# [5] = system: LXRb homodimer (NR concentration 270 nM)
# Summary of the method: as §1
# [6] = system: PPARa:RXRa (NR concentration 270 nM, RXRa partner concentration 90 nM)
# Summary of the method: as §1
# [7] = system: PPARg:RXRa (NR concentration 180 nM, RXRa partner concentration 90 nM)
# Summary of the method: as §1
# [8] = system: PPARg:RXRa 270nM:90nM, anti-RXR (NR concentration 270 nM, RXRa partner concentration 90 nM)
# Summary of the method: as §1
# [9] = system: PPARg:RXRa 30nM:10nM, anti-RXR (NR concentration 30 nM, RXRa partner concentration 10 nM)
# Summary of the method: as §1
# [10] = system: PPARg:RXRa 90nM:30nM, anti-RXR (NR concentration 90 nM, RXRa partner concentration 30 nM)
# Summary of the method: as §1
# [11] = system: PPARg:RXRa DBDmut IVT, anti-RXR (DBD mutation: RXRa K156A/R161A, NR concentration 270 nM, RXRa partner concentration 90 nM)
# Summary of the method: as §1
# [12] = system: PPARg:RXRa IVT, anti-PPARg (NR concentration 270 nM, RXRa partner concentration 90 nM)
# Summary of the method: as §1
# [13] = system: PPARg DBDmut:RXRa IVT, anti-PPARg (DBD mutation: PPARg1 K132A/R137A, NR concentration 270 nM, RXRa partner concentration 90 nM)
# Summary of the method: as §1
# [14] = system: PPARg DBDmut IVT, anti-PPARg (DBD mutation: PPARg1 K132A/R137A, NR concentration 270 nM)
# Summary of the method: as §1
# [15] = system: PPARg homodimer (NR concentration 180 nM)
# Summary of the method: as §1
# [16] = system: PXR:RXRa (NR concentration 270 nM, RXRa partner concentration 90 nM)
# Summary of the method: as §1
# [17] = system: PXR homodimer (NR concentration 270 nM)
# Summary of the method: as §1
# [18] = system: RARa:RXR (NR concentration 270 nM, RXRa partner concentration 90 nM)
# Summary of the method: as §1
# [19] = system: RARa homodimer (NR concentration 270 nM)
# Summary of the method: as §1
# [20] = system: RARb:RXRa (NR concentration 270 nM, RXRa partner concentration 90 nM)
# Summary of the method: as §1
Sequence,PBM binding z-score [1],PBM binding z-score [2],PBM binding z-score [3],PBM binding z-score [4],PBM binding z-score [5],PBM binding z-score [6],PBM binding z-score [7],PBM binding z-score [8],PBM binding z-score [9],PBM binding z-score [10],PBM binding z-score [11],PBM binding z-score [12],PBM binding z-score [13],PBM binding z-score [14],PBM binding z-score [15],PBM binding z-score [16],PBM binding z-score [17],PBM binding z-score [18],PBM binding z-score [19],PBM binding z-score [20]
AATACAGGGTCACCGTAGGCCAGAGTACGCACAG,7.2,6.43,1.2,4.96,0.78,6.14,7.71,6.83,3.15,5.65,3.34,4.88,1.63,0.332,2.04,4.97,0.366,5.28,0.752,4.8
ACACACAGGTGAGTGAAGGTAACTCAGCTGGACG,0.469,0.195,-0.241,-0.0782,-0.78,0.352,0.931,0.0284,-0.027,-0.278,0.846,1.04,0.1,-0.00713,0.147,-0.122,-0.17,0.0752,-0.0711,0.791
ATATGTAGGTTAAGGGCCATTCAGGTTGGTTCGC,0.756,0.989,0.305,0.911,0.0829,4.43,7.86,7.32,6.65,7.62,7.52,6.88,2.91,2.4,1.27,0.874,0.768,0.938,0.601,1.5
CCGACTGGGGCAGAAAGGTTCCCATACCATCCGG,-0.722,-0.705,-0.526,-0.996,-1.27,-0.271,0.412,0.198,-0.842,-0.499,1.45,0.893,-0.887,-1.78,-0.509,-0.725,-0.638,-0.53,-0.395,0.328
CTCGAAAGGTCGCGCTCAGGTGAGTATACCAAAC,5.56,4.34,0.0163,3.5,0.0326,5.16,3.37,4.57,1.32,2.97,1.22,2.52,1.3,0.149,2.13,3.65,-0.145,4.74,-0.225,4.46
TATATTAGTTGATTAGGGCAACCGAAACAGCGGA,0.381,0.319,0.79,0.365,1.33,0.535,0.578,0.666,1.02,0.819,0.409,2.01,2.25,1.83,1.16,0.636,0.89,0.181,2.13,1.16
AGAATGAGGTTAAGATCAGAGAAACAGAATACAT,2.3,2.12,0.0426,1.9,-0.125,3.61,2.54,2.18,0.874,1.71,2.25,2.51,1.54,1.04,0.538,1.22,0.611,2.03,0.226,1.86
